Compounds with a hit are over-represented: about 11% of the library has one in this group of screens.
MCF10A rerep: induces DNA re-replication in MCF 10a normal breast cells | MCF 10A DNA re-replication, Hoechst nuclear intensity, 48 h | Potency, µM (titrated, usually from 46.1 µM), for the others: top-dose activity, positive = re-replication, hits mostly activators | actives 2.9% (n = 350,000); further: potency means the concentration at half of the fitted maximal effect; % of control where 0% means no effect; nearly all actives have a fitted effect of over 50% in size
IL-1B inflam inh: inflammasome signaling inhibition, IL-1 beta readout. THP-1 LPS/ATP IL-1B secretion, AlphaLISA, 16 h; stronger effect = lower value. activity change, % at 57.5 µM. actives 4.7% (n = 360,000); in the data active means activity change below about -50%; inconclusive means mostly about -30% to -49%; further: on the % scale 0 is the no-effect control and ±100 the full control effect
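Secreted IL-1B measured by AlphaLISA bead assay after 16 h compound exposure of THP-1 cells; compounds (final up to 57.5 uM) added 1 h before LPS (250 ng/mL) and ATP (1.25 mM) stimulation; lower signal means less secretion.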
RORg inh: inhibitors of mouse ROR gamma transcriptional activity | Drosophila S2 Gal4-RORgamma UAS-luciferase reporter, 20 h | Potency, µM (titrated, usually from 53.6 µM), inactives show at the top dose activity change, negative = inhibition, hits mostly inhibitors | actives 5.4% (n = 310,000) | AID 2551; further: potency means the concentration at half of the fitted maximal effect; on the % scale 0 is the no-effect control and ±100 the full control effect; nearly all actives have a fitted effect of over 60% in size
Target sequence (P51450 whole entry, looked up, the tested form may be a part): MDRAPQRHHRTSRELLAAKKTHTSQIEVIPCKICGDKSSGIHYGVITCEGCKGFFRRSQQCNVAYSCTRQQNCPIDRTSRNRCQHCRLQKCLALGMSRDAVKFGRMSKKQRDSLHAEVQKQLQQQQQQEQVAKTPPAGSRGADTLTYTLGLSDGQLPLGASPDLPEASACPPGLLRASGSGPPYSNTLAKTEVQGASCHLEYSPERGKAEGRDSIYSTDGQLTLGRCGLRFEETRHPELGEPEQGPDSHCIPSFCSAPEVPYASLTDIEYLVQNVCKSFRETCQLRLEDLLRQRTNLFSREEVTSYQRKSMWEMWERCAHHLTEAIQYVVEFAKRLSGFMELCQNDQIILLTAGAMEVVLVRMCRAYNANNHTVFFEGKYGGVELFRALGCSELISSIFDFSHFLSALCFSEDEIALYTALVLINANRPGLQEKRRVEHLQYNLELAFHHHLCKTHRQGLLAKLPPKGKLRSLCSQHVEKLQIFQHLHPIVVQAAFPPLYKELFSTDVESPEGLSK
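A Gal4/UAS one-hybrid system in insect cells: metallothionein-promoter Gal4–ROR gamma fusion plus Photinus luciferase reporter. Copper sulfate 700 uM final, 20 hr ambient incubation, luminescent detection after 10 min with reagent.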
VP16 counter: counter-screen for ROR gamma inhibitors: Gal4-VP16 reporter. Drosophila S2 Gal4-VP16 UAS-luciferase, luminescence, 20 h. Potency, µM (top dose mostly 53.6 µM), for inactives: at the highest dose activity, negative = inhibition, usual class: inhibitors. actives 3.5% (n = 310,000). AID 2546;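 further: Gal4-VP16 expression switched on by copper sulfate through the metallothionein promoter; potency means the concentration at half of the fitted maximal effect; on the % scale 0 is the no-effect control and ±100 the full control effect; nearly all actives have a fitted effect of over 50% in size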
SW480 rereplic: DNA re-replication induction in SW480 cells | actives 1.8% (n = 340,000) | SW480 DNA re-replication, Hoechst DNA content imaging, 48 h | AID 624297 | Potency, µM (top dose mostly 46.1 µM), for inactives: at the top dose re-replication activation, most hits filed as activators; further: potency means the concentration at half of the fitted maximal effect; % of control where 0% means no effect; nearly all actives have a fitted effect of over 55% in size
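Hoechst fluorescence of nuclei (405 nm excitation, 500-530 nm emission) measured by plate-scanning imager after 48 hr compound exposure at 37 C; re-replication scored as increased number of nuclei with elevated intensity.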
* = called active by the depositor; ! = not confirmed by another sample; [ ] = another dose, or the depositor's remark. Unless noted, the call rests on the fitted dose curve; in most records, active means well fitted curve in the direction sought with a large enough effect; inconclusive means small, poorly fitted or top-dose-only effect, or another doubt; inactive means no such curve, though single readings can be large; an effect the other way counts as inactive or inconclusive.

Screening O=[N+]([O-])c1ccccc1CCl returned MCF10A rerep 7%, IL-1B inflam inh -68*, RORg inh 0%, VP16 counter 4% and SW480 rereplic -4%.
`O=C(O)c1cc(O)c(O)c(O)c1` gave MCF10A rerep -1%, RORg inh 10µM*!, VP16 counter inconclusive and SW480 rereplic -8%.
`O=Cc1cn(CCCOc2ccccc2)c2ccccc12` gave MCF10A rerep 14%, IL-1B inflam inh -14, RORg inh -1%, VP16 counter inconclusive and SW480 rereplic 14%.
Screening COc1ccc(C(c2nnnn2Cc2ccccc2)N2CCC3(CC2)C(=O)NCN3c2ccccc2)cc1 (centres undefined) returned IL-1B inflam inh -58*.
Screening Cc1cccc(CN2CCCC(C(=O)c3ccc4c(c3)OCO4)C2)n1 (centres undefined) returned MCF10A rerep inconclusive, IL-1B inflam inh 14, RORg inh 3.2µM*, VP16 counter 13µM* and SW480 rereplic 6%.
For C=C(C)Cn1c(-c2cccs2)n[nH]c1=S the results were MCF10A rerep 14%, IL-1B inflam inh 12, RORg inh 13µM*, VP16 counter 14µM* and SW480 rereplic 0%.
For Cc1c(C(=O)NCCC2=CCCCC2)oc2ccc(S(=O)(=O)N3CCC4(CC3)OCCO4)cc12 the results were MCF10A rerep inconclusive, IL-1B inflam inh -66*, RORg inh -2%, VP16 counter -1% and SW480 rereplic 24%.
`COc1ccc(-n2c(/C=C/c3ccc(O)cc3)nc3ccccc3c2=O)cc1` gave MCF10A rerep 0.82µM*, IL-1B inflam inh -54*, RORg inh 9%, VP16 counter -6% and SW480 rereplic -3%.
`Cc1cc(C)c2c(ccc3cccc[n+]32)c1` gave MCF10A rerep 8%, IL-1B inflam inh -61* and SW480 rereplic -2%.
`COC(=O)N1CCC2(CCN(CC(C)C)CC2)CC1` gave RORg inh 10% and VP16 counter 5%.
O=C(O)c1ccccc1-c1c2cc(Br)c(=O)cc-2oc2[c]([Hg])c(O)c(Br)cc12 was read as MCF10A rerep 0%[20.6 µM], RORg inh inconclusive, VP16 counter 18µM*! and SW480 rereplic -15%[20.6 µM].
`CC[C@]1(C2=NCCN2)Cc2ccccc2O1` gave RORg inh 14% and VP16 counter -9%.
Cc1nn(-c2ccccc2)c2c1P(=O)(O)/C(=C1\N(C)c3ccccc3C1(C)C)C=N2 was read as MCF10A rerep 12µM*, IL-1B inflam inh inconclusive, RORg inh 9%, VP16 counter -12% and SW480 rereplic 7%.
For Oc1c(Cl)c(Cl)c(Cl)c(Cl)c1Cl the results were MCF10A rerep 8.2µM*, IL-1B inflam inh -11, RORg inh inconclusive, VP16 counter inconclusive and SW480 rereplic -9%.
`COc1cc(C2c3cc4c(cc3C(O)C3COC(=O)C23)OCO4)cc(OC)c1O` (centres undefined) gave RORg inh -13% and VP16 counter -12%.
For ClCCN(CCCl)c1ccc(C=Cc2ccncn2)cc1 the results were MCF10A rerep 15µM*, IL-1B inflam inh inconclusive and SW480 rereplic inconclusive.
Screening Clc1nc(Cl)nc(Nc2ccccc2Cl)n1 returned RORg inh -14% and VP16 counter -3%.
`COc1ccccc1-n1c(/C=C/c2ccccn2)nc2ccccc2c1=O` gave MCF10A rerep inconclusive, RORg inh -7%, VP16 counter inconclusive and SW480 rereplic inconclusive.
CC[C@H]1CN2CCc3cc(OC)c(OC)cc3C2C[C@@H]1C[C@H]1NCCc2cc(OC)c(OC)cc21 (some centres undefined) was read as MCF10A rerep inconclusive, IL-1B inflam inh -108* and SW480 rereplic inconclusive.
CCCNC(=O)c1c(N)n(CC2CCCO2)c2nc3ccccc3nc12 (centres undefined) was read as MCF10A rerep 18µM*, IL-1B inflam inh -27, RORg inh inconclusive, VP16 counter 6.3µM* and SW480 rereplic 16µM*.
`CC(=O)N1CCCc2cc(S(=O)(=O)N3CCCC(C(=O)Nc4cccc(F)c4)C3)ccc21` (centres undefined) gave MCF10A rerep -49%, IL-1B inflam inh 2, RORg inh inconclusive, VP16 counter -4% and SW480 rereplic -1%.
O=P(O)(O)COc1ccccc1O was read as MCF10A rerep inconclusive, IL-1B inflam inh 7, RORg inh 0%[10 µM], VP16 counter 3% and SW480 rereplic 4.6µM*.
Screening COc1cccc(-n2c(/C=C/c3ccccn3)nc3ccccc3c2=O)c1 returned MCF10A rerep inconclusive, IL-1B inflam inh -84*, RORg inh inconclusive, VP16 counter -9% and SW480 rereplic inconclusive.
`C[C@H]1O[C@H](O[C@H]2[C@H](O)[C@@H](O)[C@@H](O)[C@H](O)[C@@H]2O)[C@@H](N)C[C@@H]1NC(=N)C(=O)O` gave RORg inh -16% and VP16 counter -24%.
O=Cc1cn(Cc2ccccc2F)c2ccccc12 was read as MCF10A rerep 20%, IL-1B inflam inh inconclusive, RORg inh 2µM*, VP16 counter -15%[10 µM] and SW480 rereplic inconclusive.
Oc1ccccc1/C=N/NP(=S)(c1ccccc1)c1ccccc1 was read as MCF10A rerep 18%, IL-1B inflam inh -10, RORg inh 11µM*, VP16 counter 6% and SW480 rereplic -15%.
Screening O=C(OCCN1CCCCC1)C(O)(c1ccccc1)c1ccccc1 returned MCF10A rerep 1%, RORg inh -4%, VP16 counter -8% and SW480 rereplic -6%.
COc1cccc(OC)c1C1=NCC(=O)Nc2c1oc1ccc(Br)cc21 was read as MCF10A rerep inconclusive, IL-1B inflam inh 21, RORg inh 43%, VP16 counter 7% and SW480 rereplic 0.65µM*.
CCCN(CCC)c1c([N+](=O)[O-])cc(C(F)(F)F)cc1[N+](=O)[O-] was read as RORg inh -5% and VP16 counter -12%.
`CN1C(=O)COc2c(C(=O)N[C@@H]3CN4CCC3CC4)cc(Cl)cc21` gave RORg inh 0% and VP16 counter -2%.
